Bioassay records deposited in PubChem by The Scripps Research Institute Molecular Screening Center.
This is one part of a sample in which hits are shown more often than they occur.
TTR transcr act = activators of transthyretin transcription | SH-SY5Y TTR promoter Gaussia luciferase, luminescence; 100% = recombinant luciferase protein wells | activation, % at 16.7 µM | 92,000 tested, 1.3% active | AID 1117267;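 active = activation above the mean of all tested compounds plus 3 SD, cut at about 9.5% in these data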;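 note: cells exposed to compounds for one day before reading; 0% = median of all test compound wells on the plate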
HuH7 TTR inh = counter-screen for TTR activators: TTR transcription inhibitors in HuH7 cells; shares compounds with TTR transcr act; HuH7 TTR promoter-Gaussia luciferase reporter, luminescence; inhibition, % at 16.7 µM; 1,100 tested, 4% active;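 active = average inhibition above the solvent-only control wells' mean plus 3 SD, cut at about 15% in these data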;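 note: 0% = cells with DMSO only and 100% = cells with inhibitor control FD; inhibitors lower well luminescence so higher value means more inhibition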
TTR up confirm = confirmation of human transthyretin transcription activators | 1,100 tested, under 10 active | activation, % at 16.7 µM | SHSY5Y TTR promoter Gaussia luciferase, luminescence; 100% = purified Lucia enzyme wells, no cells | AID 1117280 | shares compounds with TTR transcr act;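 active = mean activation above a set limit taken from the earlier primary screen, cut at about 11% in these data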;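 note: 0% = DMSO-treated cells and 100% = recombinant Lucia luciferase without cells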
* hit, by the source's call.

SMILES	TTR transcr act	others
O=C(O)C1=CC[C@@H](c2ccc(Cl)cc2)N(S(=O)(=O)c2ccc(Cl)cc2)[C@H]1c1ccc(Br)cc1	-2.6
Cc1ccc(NC(=O)CSc2nc(N)cc(=O)[nH]2)cc1S(=O)(=O)N1CCCCCC1	0.9
CN(C#N)c1nc(N2CCOCC2)nc(N2CCOCC2)n1	0.2
CC(=O)c1cc(C(C)=O)c(C)nc1C	9.9*	HuH7 TTR inh=-7.4;TTR up confirm=12.8*
O=C(CNc1cccc2ccccc12)N/N=C/c1ccc([N+](=O)[O-])o1	-2.3
Cc1ccc(C(=O)c2ccccc2C(=O)OCC(=O)Nc2cccc([N+](=O)[O-])c2)cc1	-1.8
O=C(O)CCn1cc(-c2ccc(Cl)cc2)nc1-c1ccc(Cl)nc1	9.7*	HuH7 TTR inh=-7.6;TTR up confirm=1.3
CCCNC(=O)c1ccc(N2CCC3(CC2)CC(c2ccccc2)=NO3)c(NC(=O)c2ccco2)c1	19.2*	HuH7 TTR inh=19.2*;TTR up confirm=-1.5
CCn1c(O)c(N=NC(=O)c2cccs2)c2ccccc21	0.1
O=C(Cn1cc[n+](Cc2ccccc2)c1)c1ccc([N+](=O)[O-])cc1	-0.6
CC(=O)c1cc(C#N)c(Oc2ccccc2)nc1C	-2.3
CNC(=O)OCc1nc(SSC(C)(C)C)n(C)c1COC(=O)NC	-1.1
COc1ccccc1C(=O)N/C(=C/c1ccc(Br)cc1)C(=O)NCCCn1ccnc1	-0.2
C[C@]12C(=O)N(c3cccc(Cl)c3)C(=O)N1[C@@H]1c3ccccc3OC[C@@H]1[C@H]2c1ccccc1	2.9
O=C1C(=O)N(CCCn2ccnc2)C(c2cccc(Br)c2)/C1=C(\O)c1ccc2c(c1)OCCO2 (stereo not drawn)	-0.2
Cc1ccc(C2C(C(=O)c3sc(C)nc3C)=C(O)C(=O)N2CCN(C)C)o1 (stereo not drawn)	1.3
COc1cccc(-c2csc(NC(=O)C3CC3)n2)c1	10.9*	HuH7 TTR inh=32.9*;TTR up confirm=-1.2
CCC(C)[C@H](NC(=O)N1CC(=O)Nc2ccccc21)C(=O)N[C@@H](Cc1c[nH]c2ccccc12)C(=O)O (stereo partly drawn)	11.6*	HuH7 TTR inh=-22.4;TTR up confirm=-0.1
COc1cc(NC(=O)c2ccc(OC)c([N+](=O)[O-])c2)ccc1NC(=O)c1ccco1	0.4
O=C(Nc1ccccc1)c1cnc2ccccc2n1	0.5
COc1ccccc1Nc1ncnc2c1cnn2-c1cccc(C)c1	4.0
COc1cccc(NC(=O)C2CCCN2S(=O)(=O)c2ccc3c(c2)C(C)(C)C(=O)N3C)c1 (stereo not drawn)	-1.5
Cc1csc(NC(=O)CSc2nnc(Cc3cccn3C)n2-c2ccc(F)cc2)n1	0.4
NC(=O)c1cc([N+](=O)[O-])c(Cl)cc1NCc1ccccn1	-0.4
CCCCSc1cc(=O)n(-c2ccccc2)nc1C(=O)OCC	10.4*	HuH7 TTR inh=1.9;TTR up confirm=-1.3
SMILES	TTR transcr act	others
Cc1ccccc1Nc1cccc2nonc12	18.2*	HuH7 TTR inh=-8.7;TTR up confirm=2.4
COc1ccc(C(=O)N2CCCc3ccccc32)cc1	5.6
Cc1ccc(C(=O)NCCCc2ccccc2)s1	67.3*	HuH7 TTR inh=-7.3;TTR up confirm=0.6
CN(CCc1ccccc1)C(=O)c1cccc(NC(=O)Cc2cccc(NC(=O)C3CCN(C(=O)C4CCCC4)CC3)c2)c1	-0.2
Cn1ncc(Cl)c1C(=O)N1CCN(c2ccccc2)CC1	-2.1
CCn1cc(S(=O)(=O)N2CCCC2)cn1	14.3*	HuH7 TTR inh=-4.8;TTR up confirm=0.7
Cc1cc(Nc2ccc3c(c2)OCCO3)c2cccc(C)c2n1	0.1
COc1ccc(NC(=O)CN(C)S(=O)(=O)c2ccc3c(c2)n(C)c(=O)c(=O)n3C)cc1	2.9
O=C(NC1CCCCC1)C(c1ccco1)N(Cc1cccs1)C(=O)Cn1nnc2ccccc21 (stereo not drawn)	-2.5
CCOC(=O)Nc1nc(-c2ccccc2)c(C(=O)c2ccc(Cl)cc2)s1	10.8*	HuH7 TTR inh=23.0*;TTR up confirm=-0.3
O=C(O)Cn1c(=O)n(Cc2ccccc2)c2ccccc21	-1.8
COc1ccc(C(CNC(=O)Cn2[nH]c(=O)c3ccccc3c2=O)N2CCCC2)cc1 (stereo not drawn)	3.0
COc1cccc(OCc2cc(C(=O)N3CCCC3c3ccccn3)no2)c1 (stereo not drawn)	-1.3
O=C(COC(=O)C1CCN(C(=O)c2ccc(Cl)cc2)CC1)c1ccco1	2.0
CCS(=O)(=O)Nc1ccc(-c2nnc(SCC(=O)OC)o2)cc1	10.3*	HuH7 TTR inh=-6.6;TTR up confirm=0.1
Cc1ccc(S(=O)(=O)c2nc(-c3ccco3)oc2SCC(N)=O)cc1	-0.1
CCOc1ccc(S(=O)(=O)N2CCOCC2)cc1NC(=O)CN1C(=O)NC(C)(C2CC2)C1=O (stereo not drawn)	-0.9
COC(=O)CCCNC(=O)c1ccc2nc(Cc3ccc(OC)cc3)oc2c1	0.6
Nc1nc(Nc2ccccc2)sc1C(=O)c1ccccc1	-2.7
O=C1CC(c2ccco2)CC(O)=C1C=NCCN1CCNCC1 (stereo not drawn)	6.3
N#Cc1ccc(Oc2ccc(/C=N/O)cn2)cc1	80.8*	HuH7 TTR inh=-0.3;TTR up confirm=-0.6
COc1ccc(NC(=O)c2cc(C)cc(C)c2)cc1[N+](=O)[O-]	18.6*	HuH7 TTR inh=-8.1;TTR up confirm=0.7
Cc1cc(C)nc(NCc2ccc(Cl)cc2)n1	-0.8
CCCC(=O)NNC(=O)c1ccoc1C	16.8*	HuH7 TTR inh=-8.8;TTR up confirm=-0.6
C/C(=N/NC(=O)CNC(=O)COc1cccc(C)c1)c1ccco1	6.0
SMILES	TTR transcr act	others
O=C(N/N=C\c1ccc[nH]1)C1COc2ccccc2O1 (stereo not drawn)	-1.6
Cc1cc([N+](=O)[O-])ccc1NCc1ccco1	-2.0
Oc1ccc(N=Nc2nc(-c3ccccc3)c(-c3ccccc3)[nH]2)cc1	-3.1
c1ccc2c(c1)nc(NCc1ccc3c(c1)OCO3)n2CCN1CCOCC1	-0.5
C[C@H]1CN([C@@H](C)CO)C(=O)CCCn2nncc2CO[C@H]1CN(C)C(=O)c1cc(-c2ccccc2)on1	13.9*	HuH7 TTR inh=-7.1;TTR up confirm=-0.7
CN1CCC(NCCC(c2ccc(F)cc2)c2ccc(Cl)cc2)CC1 (stereo not drawn)	-0.6
CCC(=O)N1CCc2cc(S(=O)(=O)NC(C(=O)NC3CCCc4ccccc43)C(C)C)ccc21 (stereo not drawn)	2.2
Cn1ccsc1=NC(=O)c1ccccc1OC(F)F	0.7
CCCSc1cc(=O)n(-c2ccccc2)nc1C(=O)O	0.3
CSc1ccccc1NC(=O)C1CCCN(S(C)(=O)=O)C1 (stereo not drawn)	1.9
CN1C(=O)CSc2ccc(NC(=O)NCc3ccc(F)cc3)cc21	-1.0
O=C(O)c1cccc2c1/C(=N/O)c1ccccc1-2	-0.1
COc1cccc(NC(=O)CN(C)C(=O)c2ccc(NS(=O)(=O)c3ccc(F)cc3)cc2)c1	0.5
Cc1cccc(NC(=S)N2CCN(c3ccccn3)CC2)c1	4.5
COC(=O)NCc1ccc2c(c1)OCO2	-1.1
Cc1ccsc1-c1nc(C(N)=O)c2[nH]c(=O)n(-c3ccc(Cl)cc3)c2n1	2.2
O=C(O)CSC(=S)N1CCCC1	10.4*	HuH7 TTR inh=-4.7;TTR up confirm=-0.3
Cc1ccc(-n2c(SCC(N)=O)nnc2-c2ccccn2)cc1C	0.8
Cc1ccc(S(=O)(=O)N2CCCCC2)cc1NC(=O)CSc1ncnc2ccccc12	-4.8
CCN1C(=O)c2cccc3c(S(=O)(=O)N4CCC(C)CC4)ccc1c23	0.2
CCCn1nnc(NC(=O)c2ccc(Br)cc2)n1	-2.6
